# DT40 TDP1 CPT: qHTS for Inhibitors of human tyrosyl-DNA phosphodiesterase 1 (TDP1): qHTS in cells in presence of CPT; chicken DT40 Tdp1-/-;hTDP1 cells + 20 nM CPT, ATP luminescence, 48 h; Potency, µM (highest dose often 46.2 µM), inactives show top-dose activity change, negative = growth inhibition, usual class: inhibitors; actives 12% (n = 420,000); also: % is scaled to controls: 0 for no effect and ±100 for the full control effect; nearly all actives have a fitted effect of over 55% in size
#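 Chicken DT40 Tdp1-/- cells stably complemented with human TDP1 were seeded at 400 cells/well in medium containing 20 nM camptothecin, exposed to pin-transferred compounds, and grown at 37 °C for at least 48 hr. Viability was read as ATP luminescence.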
# TGFb SMAD3 inh: qHTS for Inhibitors of TGF-b. Potency, µM (titrated, usually from 46.1 µM), for inactives: top-dose activity, negative = inhibition, most hits filed as inhibitors. HepG2 CAGA-GFP TGF-b/SMAD3 reporter, GFP fluorescence, 18 h; TGF-beta stimulated, 500 pg/mL final. actives 1.2% (n = 410,000); also: % is scaled to controls: 0 for no effect and ±100 for the full control effect; nearly all actives have a fitted effect of over 65% in size
#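 GFP signal (ex488/em500-530) from TGF-beta-stimulated HEPG2 CAGA-GFP cells, 500 pg/mL final, 18 h at 37 degrees C in DMEM plus 1% FBS, normalized to unstimulated and DMSO-stimulated controls.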
# HT1080-NT tox: qHTS for induction of synthetic lethality in tumor cells producing 2HG: qHTS for the HT-1080-NT fibrosarcoma cell line | HT-1080-NT fibrosarcoma viability, CellTiter-Glo ATP luminescence, 48 h | Potency, µM (top dose mostly 46.1 µM), without a hit: at the highest dose activity, negative = less viability, hits mostly cytotoxic | actives 1.6% (n = 360,000) | AID 686970, 2013;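 also: NT is the 2HG producing partner of a matched IDH1 knockdown line; 0% = DMSO-treated cells and -100% = media-only wells without cells; nearly all actives have a fitted effect of over 55% in size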
#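 A 48-hour cytotoxicity screen used HT-1080-NT cells plated 2 hours before compound delivery. ATP-based CellTiter-Glo luminescence measured viability, normalized to DMSO and no-cell controls.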
# DT40 TDP1 no CPT: qHTS for Inhibitors of human tyrosyl-DNA phosphodiesterase 1 (TDP1): qHTS in cells in absence of CPT; DT40 Tdp1-/- hTDP1 cells, no CPT, ATP luminescence, 48 h; Potency, µM (top dose mostly 46.2 µM), without a hit: at the highest dose activity change, negative = growth inhibition, hits mostly inhibitors; actives 15% (n = 420,000); also: % is scaled to controls: 0 for no effect and ±100 for the full control effect; nearly all actives have a fitted effect of over 55% in size
#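 A cellular qHTS used chicken DT40 cells lacking endogenous Tdp1 but carrying stably transfected human TDP1. Compounds were applied without camptothecin, and cell growth kinetics were judged by ATP-dependent luminescence after ≥48 hr.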
# HepG2 viability: qHTS for Inhibitors of TGF-b: Cytotox Counterscreen; Potency, µM (series often up to 46.1 µM), for the others: at the top dose activity change, negative = cytotoxicity, actives largely listed as cytotoxic; actives 0.76% (n = 410,000); HepG2 CAGA-GFP viability, ATP luminescence, 18 h; AID 588856, 2011
#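 CellTiter-Glo luminescence gave cytotoxicity after 18 hours at 37 degrees C. The cells were HepG2 CAGA-GFP in 1% FBS DMEM, stimulated with 500 pg/mL TGF-beta after compound addition. %Activity was normalised to no-cell wells (complete cell-killing) and DMSO (no toxicity), and curves were fitted and classified.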
# HT1080 IDH1KD tx: qHTS for induction of synthetic lethality in tumor cells producing 2HG: qHTS for the HT-1080-IDH1KD cell line; HT-1080 IDH1 knockdown viability, ATP luminescence, 48 h; Potency, µM (series often up to 46.1 µM), inactives show at the highest dose activity, negative = toxicity, hits mostly cytotoxic; actives 2% (n = 360,000); AID 686971, 2013;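 also: 0% = DMSO wells and -100% = cell-free medium wells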
#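 HT-1080-IDH1KD cells (IDH1 knocked down), 750/well in RPMI with 5% FBS, treated with compound 48 h at 37 degrees C. Viability by CellTiter-Glo luminescence, normalised to DMSO and no-cell wells; concentration-response curves classed.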
# Numbers without * were called inactive; ? = inconclusive; / = no result shown; [ ] = remark or other dose. A selection: hits, their analogues and other compounds. The true share with any hit is near 17%. Calls follow the shape of the dose curve; as a rule, active = well fitted curve in the direction sought with a large enough effect; inconclusive = small, poorly fitted or top-dose-only effect, or another doubt; inactive = no such curve, though single readings can be large; an effect the other way counts as inactive or inconclusive. Potency is read from the fitted curve at half-maximal effect.
SMILES,DT40 TDP1 CPT,TGFb SMAD3 inh,HT1080-NT tox,DT40 TDP1 no CPT,HepG2 viability,HT1080 IDH1KD tx
CCOC(=O)c1sc(=S)n(C)c1NC(=O)c1cccc(Br)c1,21µM*,?,?,21µM*,-38%,?
Cc1cccc(CC(Cc2nc3ccccc3[nH]2)c2nc3ccccc3[nH]2)c1 (stereo not drawn),16µM*,?,18µM*,?,-20%,26µM*
COc1ccccc1CNC(=O)CCC1N=C2c3ccccc3N=C(SCC(N)=O)N2C1=O (stereo not drawn),29µM*,8%,/,3.7µM*,-29%,/
Cc1cc(C(=O)C(=O)N(C)C)c(C)n1-c1ccc(Cl)cc1,?,2%,0%,18µM*,-3%,-2%
COc1ccc(CNC(=O)C2CCN(S(=O)(=O)c3ccc4c(ccn4C)c3)CC2)cc1,-5%,-5%,/,?,0%,/
NC(CSC(c1ccccc1)(c1ccccc1)c1ccccc1)C(=O)O (stereo not drawn),5.8µM*,?,?,5.2µM*,15%,?
CCN(Cc1ccccc1)S(=O)(=O)c1ccc(N2CCCCS2(=O)=O)cc1,?,-22%,/,?,-19%,/
CCOc1ccc(OCC)c(NC(=O)CN(c2ccc(C)cc2)S(=O)(=O)c2c(C)noc2C)c1,?,-1%,0%,23µM*,19%,9%
COc1cc(N(C)C)ccc1/C=C1\C=Cc2ccccc21,?,-3%,/,16µM*,-29%,/
Cc1cccc(NC(=O)NC2CCCCCCC2)c1C,-28%,0%,-2%,3%,1%,1%
COC(=O)c1cc2sc(C)cc2n1Cc1cccc(OC)c1,?,/,/,23µM*,-9%,/
Cc1ccc2c(c1)N(C(=O)N1CCC(C(=O)NCCC3=CCCCC3)CC1)CC(C)O2 (stereo not drawn),?,?,/,18µM*,-5%,/
CCCCCn1c(=O)c(-c2nc3ccccc3[nH]2)c(O)c2ccccc21,21µM*,20%,-18%,9.2µM*,5%,3%
COc1ccc(-n2c(C)c(C(C)=O)c3cc(OC(=O)COc4ccccc4)ccc32)cc1,6.5µM*,4%,/,7.3µM*,-7%,/
Cc1cc(Nc2ccccc2Cl)nc(-c2ccccc2O)n1,?,-14%,-21%,?,-7%,?
CCCCOC(=O)CSc1nnc(-c2ccc(C)cc2)o1,-16%,0%,/,-26%,-4%,/
Cc1ccccc1Nc1nc(N)nc(CCl)n1,21µM*,-16%,1.2µM*,23µM*,1%,15µM*
CCCn1nnc(NC(=S)NC(=O)C(C)(C)C)n1,?,-24%,14%,?,9%,1%
Cc1cccc(-n2nc([N+](=O)[O-])c(=NC3CCN(Cc4ccccc4)CC3)n2O)c1,8.2µM*,?,-6%,12µM*,16µM*,1%

# High-throughput results: PubChem, National Center for Advancing Translational Sciences (NCATS)
